{"source": "paper PMC7862700", "about": "“An all-to-all approach to the identification of sequence-specific readers for epigenetic DNA modifications on cytosine”", "assay_in_all_cases": "DAPPL (digital affinity profiling via proximity ligation, sequencing); 10 mM Tris-HCl pH 7.5, 50 mM NaCl, 1 mM DTT, 4% glycerol, room temperature, 30 min; GST-TFs on glutathione beads, 16-mer random dsDNA library, 0.1% formaldehyde crosslink after washing; high values mean tight binding", "settings_in_all_cases": "protein: recombinant; tags: N-terminal GST; dsDNA, one strand shown", "key": {"FLI1": {"biological_target": "T1, FLI1 (Homo sapiens, UniProt Q01543 1-452)", "T1 sequence": "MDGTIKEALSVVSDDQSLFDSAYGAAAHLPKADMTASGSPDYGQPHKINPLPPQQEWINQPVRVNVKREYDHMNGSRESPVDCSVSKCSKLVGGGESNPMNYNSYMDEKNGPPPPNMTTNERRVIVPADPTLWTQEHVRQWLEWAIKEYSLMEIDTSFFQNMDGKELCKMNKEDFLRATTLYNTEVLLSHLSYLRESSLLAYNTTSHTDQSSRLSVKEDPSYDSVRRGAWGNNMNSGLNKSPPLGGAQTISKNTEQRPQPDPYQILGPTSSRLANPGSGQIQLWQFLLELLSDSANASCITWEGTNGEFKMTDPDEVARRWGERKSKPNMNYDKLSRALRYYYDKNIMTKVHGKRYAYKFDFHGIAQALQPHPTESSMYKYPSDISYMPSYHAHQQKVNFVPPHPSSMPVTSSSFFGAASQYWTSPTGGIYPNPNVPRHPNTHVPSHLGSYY", "procedure,_shortened": "(§1)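 Each value of binding signal is a hexamer's read frequency for a factor divided by the same hexamer's frequency in the tag-only sample. Barcoded, bead-captured GST fusions of human transcription factors made in yeast were pooled with that sample and incubated with 200 nmole of a random double-stranded 16-mer DNA library in Tris/NaCl/DTT/glycerol buffer at room temperature for 30 min. Washing, 0.1% formaldehyde crosslinking, proximity ligation, PCR and Illumina NextSeq500 sequencing followed.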"}, "ELK1": {"biological_target": "T2, ELK1 (Homo sapiens, UniProt P19419 1-428)", "T2 sequence": "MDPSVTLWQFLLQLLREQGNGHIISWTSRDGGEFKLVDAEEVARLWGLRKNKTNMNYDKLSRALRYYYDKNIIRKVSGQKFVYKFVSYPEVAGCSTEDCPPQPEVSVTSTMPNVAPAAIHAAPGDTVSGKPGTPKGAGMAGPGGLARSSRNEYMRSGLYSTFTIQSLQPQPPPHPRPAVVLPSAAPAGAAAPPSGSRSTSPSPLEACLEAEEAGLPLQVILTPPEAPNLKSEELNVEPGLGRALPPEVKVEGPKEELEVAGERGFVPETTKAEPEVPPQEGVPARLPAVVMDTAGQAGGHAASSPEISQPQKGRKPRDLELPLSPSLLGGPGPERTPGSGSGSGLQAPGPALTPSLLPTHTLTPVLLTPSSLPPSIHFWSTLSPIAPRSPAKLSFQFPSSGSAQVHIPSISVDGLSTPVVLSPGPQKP", "procedure,_shortened": "as §1"}, "GABPA": {"biological_target": "T3, GABPA (Homo sapiens, UniProt Q06546 1-454)", "T3 sequence": "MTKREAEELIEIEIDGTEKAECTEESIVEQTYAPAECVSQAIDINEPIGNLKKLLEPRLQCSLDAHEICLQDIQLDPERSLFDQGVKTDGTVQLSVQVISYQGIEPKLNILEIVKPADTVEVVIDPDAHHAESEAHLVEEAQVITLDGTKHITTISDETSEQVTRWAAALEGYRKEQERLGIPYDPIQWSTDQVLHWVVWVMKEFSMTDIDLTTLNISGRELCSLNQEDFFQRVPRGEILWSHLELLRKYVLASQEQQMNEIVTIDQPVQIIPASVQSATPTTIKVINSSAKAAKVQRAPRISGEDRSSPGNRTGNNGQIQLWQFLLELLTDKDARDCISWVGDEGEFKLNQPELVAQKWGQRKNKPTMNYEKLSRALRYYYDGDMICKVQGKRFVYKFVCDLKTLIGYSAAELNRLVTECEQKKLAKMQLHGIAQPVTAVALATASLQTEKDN", "procedure,_shortened": "as §1"}, "ERG": {"biological_target": "T4, ERG (Homo sapiens, UniProt P11308 1-479)", "T4 sequence": "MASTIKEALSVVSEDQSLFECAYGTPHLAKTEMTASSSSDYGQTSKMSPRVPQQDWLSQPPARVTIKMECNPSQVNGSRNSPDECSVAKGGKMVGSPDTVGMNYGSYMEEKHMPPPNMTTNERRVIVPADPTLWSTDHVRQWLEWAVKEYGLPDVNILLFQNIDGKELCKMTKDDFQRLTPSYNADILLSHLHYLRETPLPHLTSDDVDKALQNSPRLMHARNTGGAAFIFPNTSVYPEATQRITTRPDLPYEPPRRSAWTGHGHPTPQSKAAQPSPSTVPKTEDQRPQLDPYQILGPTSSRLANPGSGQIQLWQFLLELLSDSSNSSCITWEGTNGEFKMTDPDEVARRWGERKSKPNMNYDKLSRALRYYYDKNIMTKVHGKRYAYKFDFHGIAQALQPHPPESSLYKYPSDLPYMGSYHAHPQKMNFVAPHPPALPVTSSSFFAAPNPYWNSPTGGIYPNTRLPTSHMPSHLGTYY", "procedure,_shortened": "as §1"}, "ELF1": {"biological_target": "ELF1 (Homo sapiens, UniProt P32519 1-619)", "sequence (P32519 whole entry)": "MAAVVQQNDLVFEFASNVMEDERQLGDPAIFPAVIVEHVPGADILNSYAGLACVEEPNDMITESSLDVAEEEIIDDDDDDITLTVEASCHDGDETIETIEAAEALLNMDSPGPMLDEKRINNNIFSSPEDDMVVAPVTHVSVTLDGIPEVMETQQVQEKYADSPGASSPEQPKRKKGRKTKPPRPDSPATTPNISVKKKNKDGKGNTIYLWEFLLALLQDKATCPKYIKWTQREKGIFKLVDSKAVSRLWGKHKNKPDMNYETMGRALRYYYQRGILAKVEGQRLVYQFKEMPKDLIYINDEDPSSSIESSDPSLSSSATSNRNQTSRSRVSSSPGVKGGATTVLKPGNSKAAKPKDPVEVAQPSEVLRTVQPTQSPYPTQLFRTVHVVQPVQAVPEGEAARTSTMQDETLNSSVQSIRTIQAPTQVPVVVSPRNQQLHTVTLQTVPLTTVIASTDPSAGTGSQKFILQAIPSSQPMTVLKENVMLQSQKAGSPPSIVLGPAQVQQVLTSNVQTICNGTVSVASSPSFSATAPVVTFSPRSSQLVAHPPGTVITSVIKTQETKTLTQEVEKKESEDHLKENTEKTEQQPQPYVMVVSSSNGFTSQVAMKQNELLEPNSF", "procedure,_shortened": "as §1"}, "EHF": {"biological_target": "T5, EHF (Homo sapiens, UniProt Q9NZC4 1-300)", "T5 sequence": "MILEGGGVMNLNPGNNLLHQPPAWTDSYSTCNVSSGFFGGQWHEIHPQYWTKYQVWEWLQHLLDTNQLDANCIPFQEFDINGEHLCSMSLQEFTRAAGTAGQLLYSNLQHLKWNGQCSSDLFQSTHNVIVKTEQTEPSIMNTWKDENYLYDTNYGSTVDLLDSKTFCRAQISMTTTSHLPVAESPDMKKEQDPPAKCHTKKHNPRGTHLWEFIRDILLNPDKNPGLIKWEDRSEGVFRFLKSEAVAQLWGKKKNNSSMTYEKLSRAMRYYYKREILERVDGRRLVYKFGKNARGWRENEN", "procedure,_shortened": "as §1"}, "SPI1": {"biological_target": "SPI1 (Homo sapiens, UniProt P17947 1-270)", "procedure,_shortened": "as §1"}, "SPIB": {"biological_target": "SPIB (Homo sapiens, UniProt Q01892 1-262)", "sequence (Q01892 whole entry)": "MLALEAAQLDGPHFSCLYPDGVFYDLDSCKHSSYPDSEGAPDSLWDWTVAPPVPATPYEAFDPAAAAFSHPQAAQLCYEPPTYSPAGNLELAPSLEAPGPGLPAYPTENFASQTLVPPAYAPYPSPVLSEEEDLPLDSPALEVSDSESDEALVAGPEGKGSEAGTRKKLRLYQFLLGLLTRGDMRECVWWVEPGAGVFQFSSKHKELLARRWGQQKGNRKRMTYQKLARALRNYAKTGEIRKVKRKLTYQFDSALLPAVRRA", "procedure,_shortened": "as §1"}, "ELK3": {"biological_target": "T6, ELK3 (Homo sapiens, UniProt P41970 1-407)", "T6 sequence": "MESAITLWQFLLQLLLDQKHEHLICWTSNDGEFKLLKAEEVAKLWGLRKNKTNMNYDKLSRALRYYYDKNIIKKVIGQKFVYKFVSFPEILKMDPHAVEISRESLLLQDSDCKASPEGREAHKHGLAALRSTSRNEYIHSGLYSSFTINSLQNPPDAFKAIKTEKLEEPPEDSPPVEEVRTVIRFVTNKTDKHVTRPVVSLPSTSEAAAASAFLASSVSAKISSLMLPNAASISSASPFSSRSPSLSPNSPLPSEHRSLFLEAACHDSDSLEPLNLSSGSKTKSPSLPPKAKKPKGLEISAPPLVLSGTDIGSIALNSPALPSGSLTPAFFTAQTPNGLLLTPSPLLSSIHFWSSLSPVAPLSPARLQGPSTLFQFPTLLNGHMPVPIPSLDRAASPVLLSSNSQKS", "procedure,_shortened": "as §1"}}, "data": [{"sequence": "CGACCA", "values": [{"measurement": "binding signal", "setting": "FLI1", "value": "1.2 fold enrichment (6-mer frequency, TF over GST control)"}, {"measurement": "binding signal", "setting": "ELK1", "value": "1.27 fold enrichment (6-mer frequency, TF over GST control)"}, {"measurement": "binding signal", "setting": "GABPA", "value": "1.23 fold enrichment (6-mer frequency, TF over GST control)"}, {"measurement": "binding signal", "setting": "ERG", "value": "1.15 fold enrichment (6-mer frequency, TF over GST control)"}, {"measurement": "binding signal", "setting": "ELF1", "value": "1.31 fold enrichment (6-mer frequency, TF over GST control)"}, {"measurement": "binding signal", "setting": "EHF", "value": "1.28 fold enrichment (6-mer frequency, TF over GST control)"}, {"measurement": "binding signal", "setting": "SPI1", "value": "1.24 fold enrichment (6-mer frequency, TF over GST control)"}, {"measurement": "binding signal", "setting": "SPIB", "value": "1.16 fold enrichment (6-mer frequency, TF over GST control)"}, {"measurement": "binding signal", "setting": "ELK3", "value": "1.37 fold enrichment (6-mer frequency, TF over GST control)"}]}]}
